For 8 compounds, growth results are on record in PubChem BioAssay (NCI).

Holding throughout (assay): NCI-60 one-dose screen, 48 h (100 = growth as untreated, 0 = no growth, -100 = all killed)
One assay concerns SK-MEL-2 melanoma. Conditions: 10 µM unless noted.
The next assay has as its system EKVX NSCLC. Particulars: 10 µM unless noted.
The test system of a further assay is SN12C renal. Conditions: 10 µM unless noted.
For another assay, the system named is UO-31 renal. Particulars: 10 µM unless noted.
A further assay has as its system TK-10 renal. Particulars: 10 µM unless noted.
In a further assay the test system is ACHN renal. Particulars: 10 µM unless noted.
Another assay has as its system CAKI-1 renal. Conditions: 10 µM unless noted.
Another assay relates to A498 renal. Conditions: 10 µM unless noted.
The next assay concerns CCRF-CEM leukemia. Conditions: 10 µM unless noted.
Another assay relates to MOLT-4 leukemia. Particulars: 10 µM unless noted.
Another assay concerns SR leukemia. Conditions: 10 µM unless noted.
A further assay deals with RPMI-8226 leukemia. Particulars: 10 µM unless noted.
Another assay has as its system OVCAR-8 ovarian. Particulars: 10 µM unless noted.
Another assay has as its system OVCAR-5 ovarian. Conditions: 10 µM unless noted.
For the next assay, the system named is OVCAR-4 ovarian. Conditions: 10 µM.
The test system of another assay is IGROV1 ovarian. Particulars: 10 µM unless noted.
A further assay concerns OVCAR-3 ovarian. Particulars: 10 µM unless noted.
The next assay deals with HS 578T breast. Particulars: 10 µM unless noted.
In another assay the test system is NCI/ADR-RES ovarian. Conditions: 10 µM unless noted.

About 83,000 compounds went through this panel and 20% of them were active in at least one assay; those are over-represented in the sample as a whole.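 Single-concentration screen, 48 h exposure, 96-well plates. Endpoint: percent growth. Below 10 = active.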 A number with no mark means an inactive call. Calls of active or inactive are those of the source.

`Cn1cc(-c2noc(C(=O)c3cn(C)c4ncc(Br)cc34)n2)c2ccccc21`: the growth with SK-MEL-2 melanoma is 95.4%; in the assay on EKVX NSCLC, 85.5%; in the assay on SN12C renal it was 94.8%; in the assay with UO-31 renal, 79.3%; in the assay on TK-10 renal, 107%; with ACHN renal it was 102%. Besides, the growth with CAKI-1 renal was 89.5%; in the assay on A498 renal, 75.3%; in the assay with CCRF-CEM leukemia it was -49.1% (active); with MOLT-4 leukemia, 105%; in the assay with SR leukemia, 95.6%; in the assay on RPMI-8226 leukemia it was 84.6%. Further, the growth was 101% in the assay with OVCAR-8 ovarian; 90.2% with OVCAR-5 ovarian; 100% in the assay on OVCAR-4 ovarian; 87.8% in the assay with IGROV1 ovarian; 106% with OVCAR-3 ovarian; 99.7% in the assay on HS 578T breast. Moreover, in the assay on NCI/ADR-RES ovarian, the growth was 106%.

`CC(C)(C)OC(=O)N1C=C/C(=C\Cn2cc(-c3ccccc3)nn2)CC1`: the growth in the assay with SK-MEL-2 melanoma is 64%; in the assay with EKVX NSCLC it was 79.8%; in the assay on SN12C renal, 73.7%; with UO-31 renal, 54.6%; with TK-10 renal, 98.6%; with ACHN renal it was 68.7%. In addition, the growth in the assay with CAKI-1 renal was 67%; in the assay with A498 renal, 54.2%; in the assay on CCRF-CEM leukemia it was 2.78% (active); in the assay with MOLT-4 leukemia it was 65.2%; in the assay with SR leukemia, 57.9%; with RPMI-8226 leukemia it was 62.9%. In addition, the growth is 74.9% in the assay on OVCAR-8 ovarian; 104% in the assay with OVCAR-5 ovarian; 18% with OVCAR-4 ovarian; 82.7% in the assay on IGROV1 ovarian; 86.6% in the assay with OVCAR-3 ovarian; 84.1% in the assay with HS 578T breast. Also, the growth in the assay with NCI/ADR-RES ovarian was 76.9%.

Consider `C[C@@H]1C[C@H]2C(=O)O[C@@H](C)[C@H](NC(=O)[C@H](Cc3cc(F)cc(F)c3)NC(=O)Nc3ccc(C4CC4)cc3F)C(=O)N3CCC[C@H]3C(=O)N3CCCC[C@H]3C(=O)N[C@@H](C)C(=O)N2C1`, for which the growth was 16.7% with SK-MEL-2 melanoma; 26.6% with EKVX NSCLC; 15.8% with SN12C renal; 8.68% (active) with UO-31 renal; 38.4% with TK-10 renal; 11.5% with ACHN renal. Further, the growth is 8.8% (active) in the assay with CAKI-1 renal; -5.24% (active) in the assay with A498 renal; 39.9% in the assay with CCRF-CEM leukemia; 28.6% in the assay with MOLT-4 leukemia; 27.8% in the assay on SR leukemia; 14% with RPMI-8226 leukemia. Moreover, the growth in the assay with OVCAR-8 ovarian is 11%; in the assay on OVCAR-5 ovarian it was -2.59% (active); with OVCAR-4 ovarian, 7.8% (active); in the assay with IGROV1 ovarian it was 28.5%; with OVCAR-3 ovarian it was 5.07% (active); in the assay with HS 578T breast, 18.1%. The growth with NCI/ADR-RES ovarian was 14.9%.

In the case of `C#C[C@]1(O)CC[C@H]2[C@@H]3CC=C4c5nc(Nc6ncccn6)sc5CC[C@]4(C)[C@H]3CC[C@@]21C`, the growth with SK-MEL-2 melanoma was 18%; with EKVX NSCLC, 43.6%; in the assay with SN12C renal, 82.8%; in the assay on UO-31 renal it was 83.4%; in the assay on TK-10 renal, 77.3%; in the assay on ACHN renal, 60.7%. The growth in the assay with CAKI-1 renal was 58.6%; with A498 renal, 34.4%; with CCRF-CEM leukemia, 48.6%; with MOLT-4 leukemia, 2.75% (active); with SR leukemia, 17.8%; in the assay with RPMI-8226 leukemia, -12.3% (active). The growth with OVCAR-8 ovarian was 77%; with OVCAR-5 ovarian, 86%; in the assay on OVCAR-4 ovarian, 67.9%; with IGROV1 ovarian, 70.8%; with OVCAR-3 ovarian, 65.3%; with HS 578T breast it was 1.8% (active). Moreover, in the assay on NCI/ADR-RES ovarian, the growth is 75.4%.

For `C#C[C@]1(O)CC[C@H]2[C@@H]3CC=C4c5nc(Nc6ccccn6)sc5CC[C@]4(C)[C@H]3CC[C@@]21C`, the growth is -29.6% (active) in the assay with SK-MEL-2 melanoma; 2.77% (active) in the assay with EKVX NSCLC; 32.1% in the assay on SN12C renal; -24.4% (active) in the assay with UO-31 renal; 12.3% in the assay on TK-10 renal; 21.6% in the assay on ACHN renal. For the same compound, the growth in the assay with CAKI-1 renal was -37.6% (active); with A498 renal, -49% (active); in the assay on CCRF-CEM leukemia, 0.227% (active); with MOLT-4 leukemia, -11.8% (active); in the assay with SR leukemia, 8.66% (active); with RPMI-8226 leukemia it was -45.6% (active). Besides, the growth with OVCAR-8 ovarian is 27.6%; with OVCAR-5 ovarian it was 30.1%; with OVCAR-4 ovarian, 16.1%; in the assay with IGROV1 ovarian, 32.7%; with OVCAR-3 ovarian, 20.8%; in the assay on HS 578T breast, -16.8% (active). Moreover, the growth in the assay on NCI/ADR-RES ovarian is 22.6%.

Turning to `Cc1c(Cn2cc(COc3ccc(Br)cc3)nn2)c(C)c(Cn2cc(COc3ccc(Br)cc3)nn2)c(C)c1Cn1cc(COc2ccc(Br)cc2)nn1`, the growth was 87.9% with SK-MEL-2 melanoma; 99.5% in the assay with EKVX NSCLC; 92.6% in the assay with SN12C renal; 85.5% in the assay on UO-31 renal; 67.4% in the assay on TK-10 renal; 66.7% in the assay on ACHN renal. The growth is 75.1% in the assay on CAKI-1 renal; 80.6% with A498 renal; 83% in the assay with CCRF-CEM leukemia; 103% in the assay with MOLT-4 leukemia; 63.2% in the assay with SR leukemia; 97.9% with RPMI-8226 leukemia. Also, the growth in the assay on OVCAR-8 ovarian was 95.1%; in the assay with OVCAR-5 ovarian, 96.8%; in the assay on OVCAR-4 ovarian, 87.3%; with IGROV1 ovarian, 90.7%; in the assay on OVCAR-3 ovarian it was 88.7%; in the assay on HS 578T breast, 96.8%. For the same compound, in the assay on NCI/ADR-RES ovarian, the growth is 101%.

For `CC(C)CSc1ncnc2nc[nH]c12`, the growth in the assay with SK-MEL-2 melanoma was 107%; with EKVX NSCLC it was 95.3%; with SN12C renal it was 94.7%; in the assay with UO-31 renal, 93.9%; in the assay with TK-10 renal, 82.4%; in the assay on ACHN renal, 90.3%. Moreover, the growth in the assay with CAKI-1 renal was 98.6%; in the assay on A498 renal, 87.5%; in the assay on CCRF-CEM leukemia it was 86.8%; in the assay on MOLT-4 leukemia, 128%; in the assay on SR leukemia it was 119%; with RPMI-8226 leukemia, 71.4%. The growth in the assay on OVCAR-8 ovarian was 104%; in the assay on OVCAR-5 ovarian, 86.6%; with OVCAR-4 ovarian, 100%; in the assay with IGROV1 ovarian, 67.1%; in the assay on OVCAR-3 ovarian, 103%; in the assay with HS 578T breast, 116%. The growth with NCI/ADR-RES ovarian was 100%.

With `CCCSc1nc(N)nc2nc[nH]c12`, the growth with SK-MEL-2 melanoma was 106%; in the assay on EKVX NSCLC it was 106%; with SN12C renal, 98.3%; in the assay on UO-31 renal, 93.5%; in the assay with TK-10 renal it was 154%; in the assay with ACHN renal, 96.4%. For the same compound, the growth in the assay on CAKI-1 renal was 128%; in the assay on A498 renal it was 123%; in the assay with CCRF-CEM leukemia, 115%; in the assay on MOLT-4 leukemia, 121%; with SR leukemia, 107%; in the assay on RPMI-8226 leukemia it was 101%. For the same compound, the growth was 99.8% in the assay on OVCAR-8 ovarian; 108% with OVCAR-5 ovarian; 114% with OVCAR-4 ovarian; 80.8% with IGROV1 ovarian; 103% in the assay on OVCAR-3 ovarian; 135% in the assay on HS 578T breast. Moreover, the growth in the assay on NCI/ADR-RES ovarian was 108%.
